The record followed here is PubChem BioAssay AID1224852 (National Center for Advancing Translational Sciences (NCATS), 2016).

Records with an inconclusive call do not appear. A number with no mark means an inactive call. The call rests on the fitted dose curve; in most records, active means well fitted curve in the direction sought with a large enough effect (not every such curve was filed as active); inconclusive means small, poorly fitted or top-dose-only effect, or effect the other way, or another doubt; inactive means no such curve, though single readings can be large or run the other way.

The assay in a line: Cell viability assay for measurement of the protective activity of small molecules against cell death caused by Zika virus infection in human neural progenitor cells (hNPCs).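 Further: 0% = ZIKV-infected cells without compound and 100% = uninfected cells.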 The following applies: hNPC ZIKV-induced death protection, ATP luminescence, 72 h; series mostly up to 46.1 µM; protection, negative = more death: at the top concentration. An outline of the steps: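 Luminescent ATP content after 72 h ZIKV infection (2 FFU/cell) of hNPCs, compounds added 1 h before virus. Protection expressed as percent inhibition of the infection-induced drop in cell viability.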
Regarding `CC=CC[C@@H](C)C(=O)[C@H]1C(=O)N[C@@H](C(C)C)C(=O)N(C)CC(=O)N(C)[C@@H](CC(C)C)C(=O)N[C@@H](C(C)C)C(=O)N(C)[C@@H](CC(C)C)C(=O)N[C@@H](C)C(=O)N[C@H](C)C(=O)N(C)[C@@H](CC(C)C)C(=O)N(C)[C@@H](CC(C)C)C(=O)N(C)[C@@H](C(C)C)C(=O)N1C`, the “protection, negative = more death” value is -38.7%. On to `C=C1C(=O)[C@@]23C(CC[C@@H]1[C@H]2O)[C@@]12CO[C@]3(O)[C@@H](O)[C@@H]1C(C)(C)CC[C@@H]2O` (stereo partly drawn), for which the “protection, negative = more death” value is -75.9%. Turning to `COc1ccc(-c2coc3cc(O)ccc3c2=O)cc1`, the “protection, negative = more death” value is -49.1%. In the case of `CN1CCN(c2cc3c(nn2)Oc2ccccc2N3C)CC1`, the “protection, negative = more death” value is 8.35% [at 23.8 µM]. On to `COc1cc2nc(-c3ccc(N4CCN(C)CC4)cc3)nc(NCCN3CCOCC3)c2cc1OC`, for which the “protection, negative = more death” value is -80.9%. For the molecule `CC(C(=O)O)c1ccc2c(c1)[nH]c1ccc(Cl)cc12` (stereo not drawn), the “protection, negative = more death” value was 8.12%. The figure for `O=C(Nc1ncc([N+](=O)[O-])s1)c1cccs1` is -40.1%; for `COc1ccc(/C=C/C(=O)Nc2ccccc2C(=O)O)cc1OC` it is -34.7%.

As to `COc1cccc(-c2ccc(NC(=O)C3=C(C(=O)O)CCC3)c(F)c2)c1`, the “protection, negative = more death” value was -16.9%.

`COc1ccc(-c2cc(=S)ss2)cc1`: the “protection, negative = more death” value was -17.4%.

With `CC1=C(CO)C(=O)O[C@@H]([C@@H](C)[C@H]2CC[C@H]3[C@@H]4C[C@H]5O[C@]56[C@@H](O)C=CC(=O)[C@]6(C)[C@@H]4CC[C@]23C)C1`, the “protection, negative = more death” value was -5.61%. Consider `CC(=Cc1ccccc1)C=C1SC(=S)N(CC(=O)O)C1=O`, for which the “protection, negative = more death” value was -16.5%. The figure for `O=C(C=CC=Cc1ccc2c(c1)OCO2)N1CCCCC1` is -34.5%; for `N[C@H](CSC(c1ccccc1)(c1ccccc1)c1ccccc1)C(=O)O` it is -43.3%. Turning to `O=C1c2ccccc2-[n+]2ccc3c([nH]c4ccccc43)c21`, the “protection, negative = more death” value is -85.7%.

Consider `N#C/C(=C\c1ccc(O)c(O)c1)C(=O)Nc1ccccc1`, for which the “protection, negative = more death” value is -61.2%. Regarding `O=C(CS)Nc1ccccc1`, the “protection, negative = more death” value is -49.6%. `Cc1ccc(C(=O)c2ccc(CC(=O)O)n2C)cc1`: the “protection, negative = more death” value was -31.2%. In the case of `O=C1C(Cl)=C(NCCN2CCOCC2)C(=O)c2ncccc21` it was -79.3%; in that of `O=c1c(-c2ccc(O)cc2)coc2cc(O)ccc12`, -48.8%; in that of `CN(C)c1cc(NC(=O)CNC(C)(C)C)c(O)c2c1C[C@@H]1C[C@H]3[C@H](N(C)C)C(=O)C(C(N)=O)=C(O)[C@@]3(O)C(=O)C1=C2O`, -8.43%.

As for `O=C(Nc1ccc(C(=O)O)c(O)c1)c1ccccc1`, the “protection, negative = more death” value was 15%. Regarding `O=C1c2ccccc2C(=O)c2c(NCCc3ccc(O)cc3)ccc(NCCc3ccc(O)cc3)c21`, the “protection, negative = more death” value is -66.2%. Consider `Nc1nc2ccc([N+](=O)[O-])cc2s1`, for which the “protection, negative = more death” value is -22.2% [at 88.3 µM].

Take `O=C(O)c1cccc(-c2noc(-c3ccccc3F)n2)c1`: the “protection, negative = more death” value was -65.3%.

Consider `Cc1c(N)c(=O)n(-c2ccccc2)n1C`, for which the “protection, negative = more death” value was -5.6%. Take `O=C1NC(=O)C(=Cc2ccc(-c3ccc(F)cc3)o2)S1`: the “protection, negative = more death” value is -16.4%. `Cc1cc(O)c2c(c1)C(=O)c1cc(O)cc(O)c1C2=O`: the “protection, negative = more death” value is -8.67%. In the case of `COc1ccc2nc(NC(=O)Nc3ccccc3)sc2c1` it was -62.9%; in that of `COc1cc2nc(N3CCN(C(=O)C4CCCO4)CC3)nc(N)c2cc1OC` (stereo not drawn), 5.27%; in that of `c1ccc(CCNc2nc(-c3ccccc3)cs2)cc1`, -7.96%. Consider `c1ccc2[nH]c(-c3cscn3)nc2c1`, for which the “protection, negative = more death” value was -20.6%. `CC(=O)Oc1cccc2c1C(=O)c1c(OC(C)=O)cc(C(=O)O)cc1C2=O`: the “protection, negative = more death” value is -25.4%.
